Compound activity as filed in PubChem.
Compounds with a hit are over-represented: about 3.3% of the library has one in this group of screens.
Arbovirus inh = antivirals against arbovirus infection. arbovirus infection cell-based antiviral screen. inhibition, % at 10 µM. 0.37% of 200,000 active. AID 1251; in the data active means inhibition above about 30%
PERK inhibitor = inhibitors of human PERK kinase; Q9NZJ5; CHO PERK-DD fusion, SEAP luminescence translation reporter; inhibition, % at 5.6 µM; 0.17% of 220,000 active;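 active means inhibition above the mean inhibition of all tested compounds plus 3 SD, set separately per screening campaign, cut at about 2.9% in these data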;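 further: PERK kinase domain activated by AP20187 dimerizer at 100 nM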
WT yeast gro inh = growth inhibition of WT yeast, mitochondrial fusion screen | mitochondrial fusion phenotypic screen, WT strain | AID 1362 | inhibition, % at 10 µM | 2.1% of 190,000 active; in the data active means inhibition above about 58%; tested in S. cerevisiae
ROMK primary = modulators of human ROMK potassium channel | Tet-inducible ROMK, thallium flux fluorescence; actives lie on both sides | B-score at 10 µM | 2% of 130,000 active | AID 1918;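 active means signal ratio slope over the read window, or its plate-corrected B-score, at least 3 SD from the plate mean, either direction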;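 further: B-score of the F/F0 ratio slope over 7 to 12 s after thallium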
Numbers stand for hits.

Screening Cc1cc(C(=O)CSc2nc3ccccc3c(=O)[nH]2)c(C)n1CC1CCCO1 (centres undefined) returned Arbovirus inh inactive, PERK inhibitor inactive, WT yeast gro inh inactive and ROMK primary inactive.
Screening CCCNC(=S)Nc1ccc(Br)cc1 returned Arbovirus inh inactive, PERK inhibitor inactive and WT yeast gro inh inactive.
Screening CCCCn1c(SCC(=O)N2CCC(C)CC2)nc2ccsc2c1=O returned Arbovirus inh inactive, PERK inhibitor inactive and WT yeast gro inh inactive.
Cc1ccccc1-n1nc(CSc2nc3ccccc3[nH]2)c(-c2ccccc2)c1N was read as Arbovirus inh 40, PERK inhibitor inactive and WT yeast gro inh inactive.
Screening CCOc1ccccc1OCCn1ncc2ccc(OC)c(OC)c2c1=O returned Arbovirus inh inactive, PERK inhibitor inactive and WT yeast gro inh inactive.
`COC(=O)Cc1n[nH]c(=O)c2ccccc12` gave Arbovirus inh inactive, PERK inhibitor 3.5 and WT yeast gro inh inactive.
`Cc1cc(=O)oc2cc(OCC(=O)c3ccc4c(c3)NC(=O)CO4)ccc12` gave Arbovirus inh inactive, PERK inhibitor inactive, WT yeast gro inh inactive and ROMK primary inactive.
For CCCCCCCn1c2c(c(=N)c3ccccc31)CCC2 the results were Arbovirus inh inactive, PERK inhibitor inactive, WT yeast gro inh 81 and ROMK primary inactive.
Screening CCOC(=O)c1ccc2nc(NC(=O)c3ccco3)sc2c1 returned Arbovirus inh inactive, PERK inhibitor inactive and WT yeast gro inh inactive.
For CCOC(=O)c1ccccc1NC(=O)c1cccc(F)c1 the results were Arbovirus inh inactive, PERK inhibitor inactive, WT yeast gro inh inactive and ROMK primary inactive.
For CC(C)CSC1=NSC2=NC(=O)/C(=C\c3ccccc3)C(=N)N12 the results were Arbovirus inh inactive, PERK inhibitor inactive, WT yeast gro inh inactive and ROMK primary 1.8.
For CC1=CC(=C2N=C(c3ccccc3)OC2=O)C=C(C)O1 the results were Arbovirus inh inactive and PERK inhibitor 2.9.
For CC(C)(C)c1nc(Sc2ccc([N+](=O)[O-])cn2)n[nH]1 the results were PERK inhibitor inactive.
Cc1ccc2c(c1)c(N=O)c(O)n2Cc1ccc(Cl)cc1 was read as Arbovirus inh inactive, PERK inhibitor inactive, WT yeast gro inh 74 and ROMK primary inactive.
For O=C(Cc1ccc(-n2cccc2)cc1)NCc1ccccc1Cl the results were Arbovirus inh inactive, PERK inhibitor inactive, WT yeast gro inh inactive and ROMK primary inactive.
Screening c1ccc(-c2nc(N3CCCCC3)nc3ccccc23)cc1 returned Arbovirus inh inactive, PERK inhibitor inactive, WT yeast gro inh 68 and ROMK primary inactive.
Screening C=CCSc1nc2c(sc3nc(C)cc(C)c32)c(=O)[nH]1 returned Arbovirus inh 65, PERK inhibitor inactive and WT yeast gro inh inactive.
Screening CCOC(=O)C1(S(=O)(=O)c2ccc(Cl)cc2)CCN(Cc2ccc(Cl)cc2)CC1 returned Arbovirus inh inactive, PERK inhibitor inactive and WT yeast gro inh 72.
`Cc1ccc2nc(NC(=O)C3CCN(S(=O)(=O)c4cccc5nsnc45)CC3)sc2c1` gave Arbovirus inh inactive, PERK inhibitor inactive and WT yeast gro inh inactive.
Screening CCN(CC)CCN1C2=C(C(=O)CC(C)(C)C2)C(c2cccc(F)c2)C2=C1CC(C)(C)CC2=O returned Arbovirus inh inactive, PERK inhibitor inactive, WT yeast gro inh inactive and ROMK primary inactive.
`CC(=O)N(Cc1ccc(F)cc1)c1cccc(C)c1C` gave Arbovirus inh inactive, PERK inhibitor inactive, WT yeast gro inh inactive and ROMK primary inactive.
`Cc1cc(/C=C2/C(=N)N3C(c4ccccc4)=CSC3=NC2=O)c(C)n1-c1ccccc1` gave Arbovirus inh inactive, PERK inhibitor inactive and WT yeast gro inh inactive.
`CC(C)(C)CC(C)(C)NC(=O)Nc1cccc([N+](=O)[O-])c1` gave Arbovirus inh inactive, PERK inhibitor inactive and WT yeast gro inh 64.
`CC(C)(C)N1CCC1CN` (centres undefined) gave PERK inhibitor 4.5 and ROMK primary inactive.
`O=C(CN1CCN(c2ncc(C(F)(F)F)cc2Cl)CC1)N1CCN(c2ncc(C(F)(F)F)cc2Cl)CC1` gave Arbovirus inh inactive, PERK inhibitor inactive, WT yeast gro inh 73 and ROMK primary inactive.
For COC(=O)c1cc(=O)n(Cc2ccc3c(c2)OCO3)c(=Nc2ccc(F)c(Cl)c2)s1 the results were Arbovirus inh inactive, PERK inhibitor 2.9 and WT yeast gro inh inactive.
`Cc1cc2c(cc1S(=O)(=O)Nc1cccc(F)c1C)NC(=O)CO2` gave Arbovirus inh inactive, PERK inhibitor inactive, WT yeast gro inh inactive and ROMK primary inactive.
`COc1cccc(C(=O)NCC(=O)OCC(=O)Nc2cc(OC)c([N+](=O)[O-])cc2C)c1` gave Arbovirus inh inactive, PERK inhibitor inactive and WT yeast gro inh inactive.
Screening Cc1ccc(C)c(S(=O)(=O)N/N=C2/CCCc3ccccc32)c1 returned Arbovirus inh inactive, PERK inhibitor inactive, WT yeast gro inh inactive and ROMK primary inactive.
CC1CCN(C(=O)N2c3ccccc3Sc3ccccc32)CC1 was read as Arbovirus inh inactive, PERK inhibitor inactive, WT yeast gro inh inactive and ROMK primary inactive.
`Cc1ccc(-n2c(C)nnc2SCC(=O)Nc2ccccc2)cc1` gave Arbovirus inh inactive, PERK inhibitor inactive, WT yeast gro inh inactive and ROMK primary inactive.
COc1ccc(NC(=O)Cc2ccccc2F)cn1 was read as Arbovirus inh inactive, PERK inhibitor inactive, WT yeast gro inh inactive and ROMK primary inactive.
`CCCCCCc1cc2cc(S(=O)(=O)c3ccc(Cl)cc3)c(=O)oc2cc1O` gave Arbovirus inh inactive, PERK inhibitor inactive, WT yeast gro inh 88 and ROMK primary inactive.
`Cc1cc(/C=C2\C(=N)N3C(SCc4ccccc4)=NSC3=NC2=O)c(C)n1Cc1ccccc1` gave Arbovirus inh inactive, PERK inhibitor inactive and WT yeast gro inh inactive.
`Cc1cccc(CSC(Nc2ccc(F)cc2)=C(C#N)C#N)c1` gave Arbovirus inh inactive, PERK inhibitor inactive, WT yeast gro inh 80 and ROMK primary inactive.
For O=C1/C(=C/Nc2ccc3c(c2)OCO3)CCc2ccccc21 the results were Arbovirus inh inactive, PERK inhibitor inactive and WT yeast gro inh 62.
For O=c1cc(N2CCCCC2)c(-c2ccccc2)nn1Cc1c(Cl)cccc1Cl the results were Arbovirus inh inactive, PERK inhibitor inactive and WT yeast gro inh 89.
For Cc1cccc(NC(=S)NNC(=O)COc2ccc(Cl)cc2Cl)c1 the results were Arbovirus inh inactive, PERK inhibitor inactive and WT yeast gro inh 63.
Screening CCN(CC)CCC(=O)NN returned Arbovirus inh inactive, PERK inhibitor inactive, WT yeast gro inh inactive and ROMK primary inactive.
For O=S(=O)(Nc1ccc(-n2cccc2)cc1)c1ccc(Cl)cc1Cl the results were Arbovirus inh inactive, PERK inhibitor inactive and WT yeast gro inh 88.
CC(C)Cn1c(N)c(C(=O)COC(=O)c2cc(C(F)(F)F)nc3c(C(F)(F)F)cccc23)c(=O)n(C)c1=O was read as Arbovirus inh inactive, PERK inhibitor inactive, WT yeast gro inh 61 and ROMK primary inactive.
For COc1cccc(N2CCN(CC(=O)NC(=O)NCc3ccco3)CC2)c1 the results were Arbovirus inh inactive, PERK inhibitor inactive, WT yeast gro inh inactive and ROMK primary inactive.
